According to PubChem BioAssay (NCATS):
Results filed as inconclusive are left out. Entries that show only a call come without a potency. Activity calls are given as the source filed them. Unless noted, calls follow the shape of the dose curve; as a rule, active = well fitted curve in the direction sought with a large enough effect; inconclusive = small, poorly fitted or top-dose-only effect, or another doubt; inactive = no such curve, though single readings can be large; an effect the other way counts as inactive or inconclusive.

How the values were obtained:
[1] = target: Voltage-gated inwardly rectifying potassium channel KCNH2 (Homo sapiens) (UniProt Q12809); experiment: qHTS Assay for Small Molecule Inhibitors of the Human hERG Channel Activity (AID 588834);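 also: lower thallium flux fluorescence means stronger hERG block; nearly all actives have a fitted effect of over 50% in size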; also: potency is read from the fitted curve at half-maximal effect
Method in brief: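 Blockade is seen as reduced FluxOR thallium-flux fluorescence in U2OS cells expressing hERG from a BacMam construct, in Opti-MEM with 2% FCS. Concentration-response data fitted to the Hill equation for AC50.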

[2] = target: Glutaminase kidney isoform, mitochondrial (Homo sapiens) (UniProt O94925); experiment: qHTS for Inhibitors of Glutaminase (GLS): LOPAC Validation (AID 624146); also: nearly all actives have a fitted effect of over 60% in size; also: potency is read from the fitted curve at half-maximal effect
Method in brief: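 Read-out is an Amplex red fluorescence increase coupled through glutamate oxidase and HRP, measured before and after 30 min room-temperature incubation. hKGA is in 45 mM KH2PO4 (pH 8.2) with 0.02% Tween-20; glutamine added as 1mM solution.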

[3] = qHTS of Trypanosoma Brucei Inhibitors: LOPAC Validation (AID 624147); also: potency is read from the fitted curve at half-maximal effect
Method in brief: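 Enzyme and substrate buffer are dispensed first and compound is pin-transferred. ADP at 130 uM final then starts the reaction, which runs 45 min at room temperature. Detection reagent is added for 10 min before luminescence is imaged.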

[4] = S16 Schwann cell viability assay (CellTiter-Glo assay) (AID 624031);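 also: cellular ATP luminescence as a viability measure; series mostly up to about 58 µM; nearly all actives have a fitted effect of over 70% in size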
Method in brief: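 Luminescent ATP read-out (CellTiter-Glo) after 24 h compound exposure of native S16 rat Schwann cells at 37 °C. Signals were normalized between cell-free wells and DMSO-treated cells, set as 0% activity.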

[5] = S16 Schwann cell PMP22 intronic element firefly luciferase assay (AID 624032); also: series mostly up to about 58 µM; nearly all actives have a fitted effect of over 30% in size
Method in brief: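 Luciferase reporter of PMP22 intronic-element expression in stably transfected S16 rat Schwann cells, read by ONE-Glo luminescence after 24 h compound exposure at 37 C. Activity scaled between DMSO (0%) and positive-control PTC124; concentration-effect curves quality-classified.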

[6] = S16 Schwann cell PMP22 intronic element beta-lactamase assay (AID 624044; calls by dose curve; also: nearly all actives have a fitted effect of over 15% in size)
Method in brief: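 Rat S16 Schwann cells with beta-Lac driven by a PMP22 intronic element, compound-treated 24 h at 37 °C. LiveBLAzer FRET B/G read: 460 nm normalized to potassium clavulanate vs DMSO; 535 nm FRET as viability; concentration-effect curves classified.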

Sequence of Glutaminase kidney isoform, mitochondrial (Homo sapiens) (O94925 whole entry, looked up, canonical isoform): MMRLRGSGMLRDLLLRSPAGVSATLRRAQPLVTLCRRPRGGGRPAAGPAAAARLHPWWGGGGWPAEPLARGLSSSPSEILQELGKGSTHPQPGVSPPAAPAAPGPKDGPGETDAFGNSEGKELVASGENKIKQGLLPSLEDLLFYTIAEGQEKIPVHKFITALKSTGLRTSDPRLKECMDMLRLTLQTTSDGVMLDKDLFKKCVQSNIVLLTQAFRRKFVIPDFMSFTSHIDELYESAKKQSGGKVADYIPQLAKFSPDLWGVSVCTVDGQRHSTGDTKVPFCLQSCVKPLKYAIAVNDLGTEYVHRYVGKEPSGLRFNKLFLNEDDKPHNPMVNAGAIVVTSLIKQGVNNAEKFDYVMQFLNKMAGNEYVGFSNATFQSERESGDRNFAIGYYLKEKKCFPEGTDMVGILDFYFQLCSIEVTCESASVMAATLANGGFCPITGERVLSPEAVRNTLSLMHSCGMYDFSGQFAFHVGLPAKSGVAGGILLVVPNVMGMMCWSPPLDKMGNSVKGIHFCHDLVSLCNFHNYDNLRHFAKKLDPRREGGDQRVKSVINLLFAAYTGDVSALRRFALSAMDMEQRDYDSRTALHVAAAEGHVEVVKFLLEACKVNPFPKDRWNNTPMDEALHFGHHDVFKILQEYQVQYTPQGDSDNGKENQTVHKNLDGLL
Sequence of Voltage-gated inwardly rectifying potassium channel KCNH2 (Homo sapiens) (Q12809 whole entry, looked up): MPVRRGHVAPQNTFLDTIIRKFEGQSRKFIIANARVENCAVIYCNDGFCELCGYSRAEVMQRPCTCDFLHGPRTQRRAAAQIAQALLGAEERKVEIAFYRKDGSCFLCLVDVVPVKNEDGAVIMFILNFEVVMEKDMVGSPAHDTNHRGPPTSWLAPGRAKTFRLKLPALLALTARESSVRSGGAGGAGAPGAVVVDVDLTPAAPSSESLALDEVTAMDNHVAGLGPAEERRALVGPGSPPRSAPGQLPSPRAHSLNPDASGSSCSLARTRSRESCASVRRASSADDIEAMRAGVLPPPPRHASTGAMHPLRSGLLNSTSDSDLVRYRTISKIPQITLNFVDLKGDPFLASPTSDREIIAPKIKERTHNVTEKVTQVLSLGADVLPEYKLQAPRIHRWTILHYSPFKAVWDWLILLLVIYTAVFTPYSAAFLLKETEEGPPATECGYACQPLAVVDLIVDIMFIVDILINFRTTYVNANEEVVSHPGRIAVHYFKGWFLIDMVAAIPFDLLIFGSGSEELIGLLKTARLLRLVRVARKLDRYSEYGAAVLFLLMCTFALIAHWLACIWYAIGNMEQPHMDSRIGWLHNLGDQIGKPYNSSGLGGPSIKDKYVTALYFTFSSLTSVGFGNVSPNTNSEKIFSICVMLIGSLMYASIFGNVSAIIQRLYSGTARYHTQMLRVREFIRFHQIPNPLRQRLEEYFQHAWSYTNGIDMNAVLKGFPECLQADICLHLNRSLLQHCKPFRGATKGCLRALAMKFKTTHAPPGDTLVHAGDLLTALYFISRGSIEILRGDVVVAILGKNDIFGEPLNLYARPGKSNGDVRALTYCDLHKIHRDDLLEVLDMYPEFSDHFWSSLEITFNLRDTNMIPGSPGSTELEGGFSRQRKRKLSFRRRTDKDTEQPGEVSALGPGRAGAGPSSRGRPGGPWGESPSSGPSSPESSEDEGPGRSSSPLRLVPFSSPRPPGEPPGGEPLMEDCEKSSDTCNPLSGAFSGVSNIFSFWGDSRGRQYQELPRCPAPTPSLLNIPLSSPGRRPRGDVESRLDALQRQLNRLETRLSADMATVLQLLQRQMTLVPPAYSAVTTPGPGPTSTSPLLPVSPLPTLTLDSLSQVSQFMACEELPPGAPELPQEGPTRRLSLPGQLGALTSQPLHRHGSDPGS

SMILES: CN=c1nc(-c2ccccc2)n(-c2ccccc2)s1
- Potency [1]: 11.2 µM (active)
- Potency [2]: inactive
- Potency [3]: 8.49 µM (active)

SMILES: CC(=O)SCC[N+](C)(C)C
- Potency [1]: inactive
- Potency [2]: inactive
- Potency [3]: inactive

SMILES: OC[C@H]1O[C@@H](n2cnc3c(NC4CCCCC4)ncnc32)[C@H](O)[C@@H]1O
- Potency [1]: inactive
- Potency [2]: inactive
- Potency [3]: inactive

SMILES: CCCCC/C=C\CC(O)/C=C/c1cccc(CC(O)CCCCO)n1 (configuration not stated)
- Potency [1]: inactive
- Potency [2]: inactive
- Potency [3]: inactive

SMILES: Cn1c(=O)c2[nH]c(-c3ccccc3)nc2n(C)c1=O
- Potency [1]: inactive
- Potency [2]: inactive
- Potency [3]: inactive

SMILES: CN(C)C(N)=NCCC[C@H](N)C(=O)O
- Potency [1]: inactive
- Potency [2]: inactive
- Potency [3]: inactive

SMILES: NCCCS(=O)(=O)O
- Potency [1]: inactive
- Potency [3]: inactive

SMILES: C#CCN1C(C)=C(C(=O)OC)C(c2cccc([N+](=O)[O-])c2)C(C(=O)OCC)=C1C (configuration not stated)
- Potency [1]: inactive
- Potency [3]: inactive

SMILES: CN(C)c1nc2c(Br)c(Br)c(Br)c(Br)c2[nH]1
- Potency [1]: inactive
- Potency [3]: inactive

SMILES: NC(CCCP(=O)(O)O)C(=O)O (configuration not stated)
- Potency [1]: inactive
- Potency [3]: inactive

SMILES: C[N+](C)(C)CCOP(=O)(O)OP(=O)([O-])OC[C@H]1O[C@@H](n2ccc(N)nc2=O)[C@H](O)[C@@H]1O
- Potency [1]: inactive
- Potency [2]: inactive
- Potency [3]: inactive

SMILES: CN1CCc2cc(NC(=O)Nc3cccnc3)ccc21
- Potency [1]: inactive
- Potency [3]: inactive

SMILES: NC(=O)C(=O)O
- Potency [1]: inactive
- Potency [3]: inactive

SMILES: CCCCCCCCCCCCCCCCCC(=O)NCC(COP(=O)([O-])OCC[N+](C)(C)C)OCC (configuration not stated)
- Potency [1]: inactive
- Potency [3]: inactive

SMILES: O=C(O)CCCC[C@@H]1CCSS1
- Potency [1]: inactive
- Potency [3]: inactive

SMILES: CCCCCCCCCCCCCCCC(=O)NCC(COP(=O)([O-])OCC[N+](C)(C)C)OCC (configuration not stated)
- Potency [1]: inactive
- Potency [3]: inactive

SMILES: O=c1[nH]c2cc(Cl)c(Cl)cc2[nH]c1=O
- Potency [1]: inactive
- Potency [2]: inactive
- Potency [3]: inactive

SMILES: CC(=O)N[C@H](C(=O)O)C(C)(C)SN=O
- Potency [1]: inactive
- Potency [3]: inactive

SMILES: O=c1[nH]c2cc([N+](=O)[O-])c([N+](=O)[O-])cc2[nH]c1=O
- Potency [1]: inactive
- Potency [2]: inactive
- Potency [3]: inactive

SMILES: COc1cc(OC)c(/C=C2/C(=O)Nc3ccccc32)c(OC)c1
- Potency [1]: inactive
- Potency [3]: inactive

SMILES: NCCCCCCCCCCN
- Potency [1]: inactive
- Potency [2]: inactive
- Potency [3]: inactive

SMILES: COC1=C(OC)C(=O)c2ccccc2C1=O
- Potency [1]: inactive
- Potency [2]: 10 µM (active)
- Potency [3]: inactive

SMILES: COc1ccccc1N1CCN(CCCCNS(=O)(=O)c2cccc3c(N(C)C)cccc23)CC1
- Potency [1]: 1.41 µM (active)
- Potency [3]: inactive

SMILES: CC1CN(S(=O)(=O)c2cccc3cnccc23)CCN1 (configuration not stated)
- Potency [1]: inactive
- Potency [3]: inactive

SMILES: N#C/C(=C\c1c[nH]c2ccccc12)C(=O)c1ccc(O)c(O)c1
- Potency [1]: inactive
- Potency [3]: inactive

SMILES: C[C@@H](NC(=O)/C(C#N)=C/c1ccc(O)c(O)c1)c1ccccc1
- Potency [1]: inactive
- Potency [2]: 1 µM (active)
- Potency [3]: inactive

SMILES: N#C/C(=C\c1ccc(O)c(O)c1)C(=O)c1ccc(O)c(O)c1
- Potency [1]: inactive
- Potency [3]: inactive

SMILES: c1ccc(-c2ccccn2)nc1
- Potency [1]: inactive
- Potency [3]: inactive

SMILES: CC12C(=O)OC(=O)C1(C)C1CCC2O1 (configuration not stated)
- Potency [1]: inactive
- Potency [3]: inactive

SMILES: C[C@@H](CN1CCC(Cc2ccccc2)CC1)[C@@H](O)c1ccc(O)cc1
- Potency [1]: 0.631 µM (active)
- Potency [3]: inactive

SMILES: O=C(O)[C@@H]1C[C@H](C(=O)O)N1
- Potency [1]: inactive
- Potency [2]: inactive
- Potency [3]: inactive

SMILES: N=C(N)SCCc1ccc(CCSC(=N)N)cc1
- Potency [1]: inactive
- Potency [3]: inactive

SMILES: Cc1ccc(O)c(N=Nc2ccccc2)n1
- Potency [1]: inactive
- Potency [3]: 19 µM (active)

SMILES: N[C@@H](CC(=O)O)C(=O)O
- Potency [1]: inactive
- Potency [3]: inactive

SMILES: O=C(O)CC1CCCc2ccccc2C1O (configuration not stated)
- Potency [1]: inactive
- Potency [3]: inactive

SMILES: COc1cc2c(CCNC(C)=O)c[nH]c2cc1Cl
- Potency [1]: inactive
- Potency [3]: inactive

SMILES: Ic1ccc(N2CCN(Cc3c[nH]c4ncccc34)CC2)cc1
- Potency [1]: 1.12 µM (active)
- Potency [3]: inactive

SMILES: NO
- Potency [1]: inactive
- Potency [3]: inactive

SMILES: O=C(O)CC[C@@H](C(=O)O)N1C(=O)c2ccccc2C1=O
- Potency [1]: inactive
- Potency [2]: inactive
- Potency [3]: inactive

SMILES: COc1cc2nc(N3CCN(C(=O)OCc4ccccc4)C(C(=O)NC(C)(C)C)C3)nc(N)c2cc1OC (configuration not stated)
- Potency [1]: inactive
- Potency [3]: inactive

SMILES: CC(C)NC[C@H](O)COc1cccc2[nH]ccc12
- Potency [1]: inactive
- Potency [2]: inactive
- Potency [3]: inactive

SMILES: CN1[C@@H]2CC[C@H]1CC(OC(=O)C(CO)c1ccccc1)C2 (some centres not stated)
- Potency [4]: inactive
- Potency [5]: inactive
- Potency [6]: inactive

SMILES: NCC1OC(O[C@H]2[C@H](O)[C@@H](OC3C(O)C(N)CC(N)C3OC3OC(CO)C(O)C(O)C3N)O[C@@H]2CO)C(N)C(O)C1O (some centres not stated)
- Potency [2]: inactive
- Potency [3]: inactive
